PubChem BioAssay (Tox21)
Results filed as inconclusive are left out. Activity calls are given as the source filed them. Unless noted, the call rests on the fitted dose curve; in most records, active means well fitted curve in the direction sought with a large enough effect in the repeat runs; inconclusive means weak or mixed curves; inactive means no such curve, though single readings can be large; an effect the other way counts as inactive or inconclusive.

What was measured:
[1] = A CellTox Green Cytotoxicity Assay to monitor cytotoxicity in HEK293 cells - 32 hour (AID 1224881); further: nearly all actives have a fitted effect of over 40% in size
Outline: (§1)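 Dead-cell fluorescence measured kinetically: asymmetric cyanine dye, HEK293, 600 cells/well, 5 h settle, 23 nL cpd/DMSO, 37 C, reads 0–40 h every 8 h.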

[2] = A CellTox Green Cytotoxicity Assay to monitor cytotoxicity in HepG2 cells - 0 hour (AID 1224882); further: nearly all actives have a fitted effect of over 35% in size
Outline: (§2)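 First, HepG2 cells (600/well) mixed with reagent were plated; second, after 5 h at 37 C they received compounds via pintool; third, fluorescence was measured at 0 h through 40 h at 8 h intervals.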

[3] = A CellTox Green Cytotoxicity Assay to monitor cytotoxicity in HepG2 cells - 32 hour (AID 1224883); further: nearly all actives have a fitted effect of over 50% in size
Outline: as §2

[4] = A CellTox Green Cytotoxicity Assay to monitor cytotoxicity in HEK293 cells - 8 hour (AID 1224884); further: nearly all actives have a fitted effect of over 35% in size
Outline: as §1

[5] = qHTS RealTime-Glo MT Cell Viability Assay in HepG2 cells - 16 hour (AID 1224885); further: nearly all actives have a fitted effect of over 50% in size
Outline: (§3)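 HepG2 cells (600/well) were dispensed with RealTime-Glo reagents, incubated 5 h at 37 °C, then treated with compounds in DMSO for up to 40 h. Nonlytic NanoLuc luminescence reflecting viable cells was read at each stated time point.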

[6] = qHTS RealTime-Glo MT Cell Viability Assay in HEK293 cells - 24 hour (AID 1224886); further: top concentration of the series differs between compounds; nearly all actives have a fitted effect of over 50% in size
Outline: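 HEK293 cells seeded with NanoLuc/prosubstrate reagent, rested 5 h at 37 C, then dosed and kept at 37 C up to 40 h. Nonlytic real-time luminescence from viable cells read at 0, 8, 16, 24, 32 and 40 h.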

[7] = qHTS RealTime-Glo MT Cell Viability Assay in HEK293 cells - 8 hour (AID 1224887); further: top concentration of the series differs between compounds; nearly all actives have a fitted effect of over 50% in size
Outline: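 600 HEK293 cells per well, dispensed already mixed with RealTime-Glo MT reagents. Compound dosing came 5 h later. The same wells were read for luminescence at 0, 8, 16, 24, 32 and 40 h of exposure at 37 C.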

[8] = A CellTox Green Cytotoxicity Assay to monitor cytotoxicity in HEK293 cells - 16 hour (AID 1224888); further: nearly all actives have a fitted effect of over 35% in size
Outline: as §1

[9] = qHTS RealTime-Glo MT Cell Viability Assay in HepG2 cells - 0 hour (AID 1224889); further: nearly all actives have a fitted effect of over 50% in size
Outline: as §3

[10] = A CellTox Green Cytotoxicity Assay to monitor cytotoxicity in HepG2 cells - 8 hour (AID 1224890); further: nearly all actives have a fitted effect of over 45% in size
Outline: as §2

[11] = qHTS assay to identify small molecule antagonists of the estrogen receptor alpha (ER-alpha) signaling pathway using the BG1 cell line in the presence of 0.1 nM 17-beta-estradiol - cell viability counter screen (AID 1259241); further: nearly all actives have a fitted effect of over 40% in size
Outline: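 Following 5 days in phenol red-free medium with charcoal-stripped serum, VM7Luc4E2 cells received test compounds alongside 0.1 nM 17beta-estradiol (final) at 37C for 22 hr. Live cells were then quantified via protease-substrate fluorescence.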

[12] = qHTS assay to identify small molecule antagonists of the androgen receptor (AR) signaling pathway using the MDA cell line in the presence of 0.5 nM R1881 - cell viability counter screen (AID 1259242); further: nearly all actives have a fitted effect of over 45% in size
Outline: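 qHTS format. MDA-kb2 (MMTV-luc, AR/GR responsive) + cpd + 0.5 nM R1881 final, 16 hr 37C/0% CO2 → CellTiter-Fluor 30 min → fluorescence intensity.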

[13] = biological target: Estrogen receptor (Homo sapiens) (UniProt P03372); experiment: qHTS assay to identify small molecule antagonists of the estrogen receptor alpha (ER-alpha) signaling pathway using the BG1 cell line in the presence of 0.1 nM 17-beta-estradiol (AID 1259244); further: nearly all actives have a fitted effect of over 50% in size
Outline: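 Reporter is a stably transfected luciferase under four estrogen responsive elements in VM7Luc4E2 cells expressing native full-length ER-alpha; inhibition of 0.1 nM (final) 17beta-estradiol-driven signal over 22 h is read by luminescence.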

[14] = qHTS assay to identify small molecule HDAC inhibitors (AID 1259364);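 further: wild-type HCT-116 cells with endogenous class I/II HDAC activity; top concentration of the series differs between compounds; nearly all actives have a fitted effect of over 45% in size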
Outline: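 Quantitative high-throughput format: overnight-seeded HCT-116 cells got compounds for 2 hr at 37C; HDAC-Glo I/II reagent added, 30 min RT, luminescence measured.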

[15] = qHTS assay to identify small molecule HDAC inhibitors - cell viability counter screen (AID 1259365)
Outline: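 HCT-116 wild-type, overnight attachment; 2hr drug exposure, 37C; CellTiter-Glo luminescent ATP readout after 30min RT.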

[16] = qHTS assay to identify small molecule agonists of the sonic hedgehog signaling (Shh) pathway - cell viability counter screen (AID 1259366); further: nearly all actives have a fitted effect of over 50% in size
Outline: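 Compounds in DMSO were pin-transferred onto 3T3 Gli1-Luc cells that had settled 4hr; plates then stood 24hr at 37C and 5% CO2. One hour before the end, CellTiter-Fluor was added and fluorescence recorded.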

[17] = qHTS assay to identify small molecule antagonists of the sonic hedgehog signaling (Shh) pathway - cell viability counter screen (AID 1259367); further: nearly all actives have a fitted effect of over 55% in size
Outline: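 Cytotoxicity was assessed in parallel with Shh reporter activity by measuring live-cell protease fluorescence (CellTiter-Fluor) in NIH/3T3 cells stably carrying Gli1-Luc, treated with compound under conditioned medium stimulation for 23 hr plus 1 hr reagent incubation.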

[18] = qHTS assay to identify small molecule agonists of the sonic hedgehog signaling (Shh) pathway (AID 1259368; calls by dose curve;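 further: NIH/3T3-derived 3T3Gli1-Luc cells carrying a stable Gli1-driven firefly luciferase reporter; series mostly up to about 92 µM; nearly all actives have a fitted effect of over 15% in size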)
Outline: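 Quantitative high-throughput format using a Gli1-driven firefly luciferase reporter line derived from NIH/3T3 cells. After a 24 hr compound treatment at 37 C and 5% CO2, luminescence reported Gli1 response element activity.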

[19] = biological target: Androgen receptor (Homo sapiens) (UniProt P10275); experiment: qHTS assay to identify small molecule antagonists of the androgen receptor (AR) signaling pathway using the MDA cell line in the presence of 0.5 nM R1881 (AID 1259243); further: nearly all actives have a fitted effect of over 50% in size
Outline: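 Antagonist mode quantitative HTS in MDA-kb2 MMTV-luciferase cells, agonist R1881 at 0.5 nM final, 16 hr exposure at 37C and 0% CO2, luminescent detection.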

[20] = qHTS assay to identify small molecule phospholipidosis (PLD) inducers (AID 1259344; active means well fitted curve in the direction sought with a large enough effect; an effect the other way counts as inactive or inconclusive)
Outline: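 Cells (HepG2, 900 per well) attach for 4 h, receive LipidTOX Red and compound together, incubate 24 h at 37 C, are fixed 30 min with paraformaldehyde/Hoechst, then imaged at one site per well.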
On the % scale 0 is the no-effect control and ±100 the full control effect.

Sequence of Estrogen receptor (Homo sapiens) (P03372 whole entry, looked up): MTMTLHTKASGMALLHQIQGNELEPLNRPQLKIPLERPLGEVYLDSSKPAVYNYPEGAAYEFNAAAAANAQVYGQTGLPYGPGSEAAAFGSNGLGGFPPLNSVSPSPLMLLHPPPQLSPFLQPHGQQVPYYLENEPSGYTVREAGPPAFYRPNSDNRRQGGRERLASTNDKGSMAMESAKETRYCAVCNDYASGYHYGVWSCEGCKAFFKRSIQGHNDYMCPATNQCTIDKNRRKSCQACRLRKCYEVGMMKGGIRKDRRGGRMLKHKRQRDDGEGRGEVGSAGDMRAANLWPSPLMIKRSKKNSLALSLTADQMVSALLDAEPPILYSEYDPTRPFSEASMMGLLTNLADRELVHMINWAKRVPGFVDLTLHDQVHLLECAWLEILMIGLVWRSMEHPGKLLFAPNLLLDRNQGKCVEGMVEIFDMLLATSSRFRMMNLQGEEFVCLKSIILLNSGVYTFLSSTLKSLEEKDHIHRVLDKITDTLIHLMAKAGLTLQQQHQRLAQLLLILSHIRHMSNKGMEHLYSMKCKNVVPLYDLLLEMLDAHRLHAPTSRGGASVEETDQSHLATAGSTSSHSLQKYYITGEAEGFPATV
Sequence of Androgen receptor (Homo sapiens) (P10275 whole entry, looked up): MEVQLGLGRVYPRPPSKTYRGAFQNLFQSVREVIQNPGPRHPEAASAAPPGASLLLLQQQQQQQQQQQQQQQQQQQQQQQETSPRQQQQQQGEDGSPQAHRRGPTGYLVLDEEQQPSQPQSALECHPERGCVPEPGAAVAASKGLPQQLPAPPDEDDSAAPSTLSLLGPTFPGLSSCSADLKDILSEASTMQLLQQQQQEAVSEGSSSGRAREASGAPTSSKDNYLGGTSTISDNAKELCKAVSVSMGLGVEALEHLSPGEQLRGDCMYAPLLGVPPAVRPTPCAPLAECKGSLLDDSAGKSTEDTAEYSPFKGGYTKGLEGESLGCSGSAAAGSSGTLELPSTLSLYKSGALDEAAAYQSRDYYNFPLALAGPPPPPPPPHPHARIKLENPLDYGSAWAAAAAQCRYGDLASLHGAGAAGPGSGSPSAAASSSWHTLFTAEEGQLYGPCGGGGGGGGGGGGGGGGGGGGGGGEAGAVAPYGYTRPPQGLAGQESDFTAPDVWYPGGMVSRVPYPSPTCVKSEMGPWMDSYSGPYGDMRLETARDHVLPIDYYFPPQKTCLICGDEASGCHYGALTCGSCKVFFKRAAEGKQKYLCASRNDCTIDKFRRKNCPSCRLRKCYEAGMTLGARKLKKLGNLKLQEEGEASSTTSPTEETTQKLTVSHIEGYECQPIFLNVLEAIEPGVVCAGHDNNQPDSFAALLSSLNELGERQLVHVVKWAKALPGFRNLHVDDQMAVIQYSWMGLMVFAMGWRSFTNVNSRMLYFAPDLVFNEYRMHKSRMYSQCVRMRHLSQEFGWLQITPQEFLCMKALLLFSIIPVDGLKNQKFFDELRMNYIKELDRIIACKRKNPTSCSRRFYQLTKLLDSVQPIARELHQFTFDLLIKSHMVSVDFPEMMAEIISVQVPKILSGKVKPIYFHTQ

C=COC(=O)C(C)(CC)CCC(C)C (stereo not given)
inactive: outcome [1] | Potency [2] | Potency [3] | outcome [4] | outcome [5] | Potency [6] | Potency [7] | outcome [8] | Potency [9] | outcome [10] | outcome [11] | outcome [12] | outcome [13] | Potency [14] | outcome [15] | Potency [16] | Potency [17] | outcome [18]

CC(C)CCCO
inactive: outcome [1] | Potency [2] | Potency [3] | outcome [4] | outcome [5] | Potency [6] | Potency [7] | outcome [8] | Potency [9] | outcome [10] | outcome [11] | outcome [12] | outcome [13] | Potency [14] | outcome [15] | Potency [16] | Potency [17] | outcome [18]

Nc1ccn([C@@H]2O[C@H](CO)[C@@H](O)[C@@H]2O)c(=O)n1
inactive: outcome [1] | Potency [2] | Potency [3] | outcome [4] | outcome [5] | Potency [6] | Potency [7] | outcome [8] | Potency [9] | outcome [10] | outcome [11] | outcome [12] | outcome [13] | Potency [14] | outcome [15] | Potency [17] | outcome [18]

CN(C)CCN(C)CCN(C)C
inactive: outcome [1] | Potency [2] | Potency [3] | outcome [4] | outcome [5] | Potency [6] | Potency [7] | outcome [8] | Potency [9] | outcome [10] | outcome [11] | outcome [12] | outcome [13] | Potency [14] | outcome [15] | Potency [16] | Potency [17] | outcome [18]

Nc1c2c(nc3c1CCC3)CCCC2
inactive: outcome [1] | Potency [2] | Potency [3] | outcome [4] | outcome [5] | Potency [6] | Potency [7] | outcome [8] | Potency [9] | outcome [10] | outcome [11] | outcome [12] | Potency [19] | outcome [13] | outcome [20] | Potency [14] | outcome [15] | Potency [16] | Potency [17] | outcome [18]

CC(C)C1CCC(O)CC1 (stereo not given)
inactive: outcome [1] | Potency [2] | Potency [3] | outcome [4] | outcome [5] | Potency [6] | Potency [7] | outcome [8] | Potency [9] | outcome [10] | outcome [11] | outcome [12] | Potency [19] | Potency [14] | outcome [15] | Potency [16] | Potency [17] | outcome [18]

CC(N)C12CC3CC(CC(C3)C1)C2 (stereo not given)
inactive: outcome [1] | Potency [2] | Potency [3] | outcome [4] | outcome [5] | Potency [6] | Potency [7] | outcome [8] | Potency [9] | outcome [10] | outcome [11] | outcome [12] | outcome [13] | outcome [20] | Potency [14] | outcome [15] | Potency [16] | Potency [17] | outcome [18]

CC(C(=O)O)c1cccc(Oc2ccccc2)c1 (stereo not given)
inactive: outcome [1] | Potency [2] | Potency [3] | outcome [4] | outcome [5] | Potency [6] | Potency [7] | outcome [8] | Potency [9] | outcome [10] | outcome [11] | outcome [12] | outcome [20] | Potency [14] | outcome [15] | Potency [16] | Potency [17] | outcome [18]

CC1=CC(=O)[C@H]2C[C@@H]1C2(C)C
inactive: outcome [1] | Potency [2] | Potency [3] | outcome [4] | outcome [5] | Potency [6] | Potency [7] | outcome [8] | Potency [9] | outcome [10] | outcome [11] | outcome [12] | outcome [13] | Potency [14] | outcome [15] | Potency [17] | outcome [18]

CCOC(=O)c1ccccc1
inactive: outcome [1] | Potency [2] | Potency [3] | outcome [4] | outcome [5] | Potency [6] | Potency [7] | outcome [8] | Potency [9] | outcome [10] | outcome [11] | outcome [12] | outcome [13] | Potency [14] | outcome [15] | Potency [16] | Potency [17] | outcome [18]

CC/C=C\CCOC(C)OCC (stereo not given)
inactive: outcome [1] | Potency [2] | Potency [3] | outcome [4] | outcome [5] | Potency [6] | Potency [7] | outcome [8] | Potency [9] | outcome [10] | outcome [11] | outcome [12] | outcome [13] | Potency [14] | outcome [15] | Potency [16] | Potency [17] | outcome [18]

NC(N)=NCCN1CCCCCCC1
inactive: cytotoxicity increase [1] 2.16% [at 0.29 µM] | cytotoxicity [2] -10% [at 0.29 µM] | cytotoxicity increase [3] -12.8% [at 0.29 µM] | cytotoxicity increase [4] 0.959% [at 0.29 µM] | activity change, negative = cytotoxic [5] 1.58% [at 0.29 µM] | activity change, negative = cytotoxicity [6] -3.39% [at 0.29 µM] | activity change, negative = cytotoxicity [7] -0.479% [at 0.29 µM] | activity change [8] 1.24% [at 0.29 µM] | activity change, negative = cytotoxicity [9] 0.442% [at 0.29 µM] | cytotoxicity increase [10] -11.3% [at 0.29 µM] | activity change, negative = cytotoxicity [11] -0.721% [at 0.349 µM] | viability change, negative = cytotoxic [12] 1.84% [at 0.349 µM] | outcome [20] | activity change, negative = inhibition [14] -1.37% [at 0.349 µM] | activity change, negative = cytotoxicity [15] -1.69% [at 0.349 µM] | viability change, negative = cytotoxic [16] -1.53% [at 0.349 µM] | viability change, negative = cytotoxic [17] 3.04% [at 0.349 µM]

CCC(C)(CN(C)C)OC(=O)c1ccccc1 (stereo not given)
inactive: outcome [1] | Potency [2] | Potency [3] | outcome [4] | outcome [5] | Potency [6] | Potency [7] | outcome [8] | Potency [9] | outcome [10] | outcome [11] | outcome [12] | outcome [20] | Potency [14] | outcome [15] | Potency [16] | Potency [17]

COc1cc(C)nc(-n2nc(C)cc2OC)n1
inactive: outcome [1] | Potency [2] | Potency [3] | outcome [4] | outcome [5] | Potency [6] | Potency [7] | outcome [8] | Potency [9] | outcome [10] | outcome [11] | outcome [12] | outcome [20] | Potency [14] | outcome [15] | Potency [17] | outcome [18]
